Test results from ChEMBL document CHEMBL3433997, “St. Jude Leishmania screening dataset” (2016).

Columns and labels:
Format in all cases: functional
[1] = target: Solute carrier family 2, facilitated glucose transporter member 1 (Homo sapiens) (UniProt P11166); assay: ST_JUDE_LEISH: Cytotoxicity at 2uM final concentration against transgenic Leishmania Mexicana promastigotes LmGLUT1 that are glucose transport deficient and complemented with the human glucose transporter GLUT1. Activity is measured by DNA content using SYBR green in vitro
[2] = target: Hexose transporter 1 (Plasmodium falciparum) (UniProt O97467); assay: ST_JUDE_LEISH: Cytotoxicity at 2uM final concentration against transgenic Leishmania Mexicana promastigotes LmPfHT that are glucose transport deficient and complemented with the Plasmodium falciparum hexose transporter. Activity is measured by DNA content using SYBR green in vitro
[3] = target: Glucose transporter (Leishmania mexicana) (UniProt O61059); assay: ST_JUDE_LEISH: Cytotoxicity at 2uM final concentration against transgenic Leishmania Mexicana promastigotes LmGT2 that are glucose transport deficient and complemented with the L. Mexicana glucose transporter 2. Activity is measured by DNA content using SYBR green in vitro

Sequence of Solute carrier family 2, facilitated glucose transporter member 1 (Homo sapiens) (P11166 whole entry): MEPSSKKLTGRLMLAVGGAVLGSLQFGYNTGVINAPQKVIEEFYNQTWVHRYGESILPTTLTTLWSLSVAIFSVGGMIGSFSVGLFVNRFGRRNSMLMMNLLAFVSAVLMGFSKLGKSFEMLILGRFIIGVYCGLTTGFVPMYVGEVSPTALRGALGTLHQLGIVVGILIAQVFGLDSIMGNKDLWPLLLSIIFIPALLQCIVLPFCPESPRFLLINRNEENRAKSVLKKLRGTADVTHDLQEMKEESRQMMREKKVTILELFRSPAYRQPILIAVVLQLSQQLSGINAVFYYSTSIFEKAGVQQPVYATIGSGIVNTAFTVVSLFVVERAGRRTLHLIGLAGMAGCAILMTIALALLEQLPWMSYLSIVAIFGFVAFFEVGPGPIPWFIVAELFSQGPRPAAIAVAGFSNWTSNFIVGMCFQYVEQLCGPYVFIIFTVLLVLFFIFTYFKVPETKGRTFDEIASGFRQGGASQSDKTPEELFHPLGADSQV

Structure (SMILES)	inhibition [1]	inhibition [2]	inhibition [3]
O=C1NC(=S)N/C1=C/C=C/c1ccc([N+](=O)[O-])o1	27.9%	30.9%	5.12%
CCCCNC(=O)[C@H](CC1CCCCC1)NC(=O)c1ccc(O)c(-c2ccc(OC)cc2)c1	2.45%	2.88%	4.23%
O=[N+]([O-])c1cccc(Nc2cncc(-c3ccc(CO)cc3)c2)c1	2.04%	0.66%	0.83%
CN1CCc2cc(NC(=O)c3cc4ccccc4s3)cc(-c3ccccc3)c2CC1	97.2%	101%	95.9%
Cc1cc(N[C@@H](C)C(=O)Nc2ccccc2)nc(NCCc2ccc(F)cc2)n1	2.77%	4.77%	1.18%
Cc1ccc(CN2CCCN(Cc3cccc(NC(=O)c4cc5ccccc5s4)c3)CC2)cc1C	0.56%	0.71%	-0.17%
O=C(Nc1ccc(-c2cccc(-c3nc4cc(C(F)(F)F)ccc4[nH]3)c2)cc1)Nc1ccc(F)c(F)c1F	0.81%	0.04%	-1.97%
O=C(Nc1cc(F)cc(F)c1)NC1CCN(CCCCCNC(=O)C2CC2c2ccc(Cl)c(Cl)c2)CC1 (stereo unspecified)	0.3%	-0.08%	-2.77%
O=S(=O)(c1ccc(Oc2ccccc2)cc1)N(CCC(O)(C(F)(F)F)C(F)(F)F)Cc1cccc(O)c1	-1.44%	-3.19%	-4.58%
N=C(/N=C(/NCCCCCCN/C(=N/C(=N)NCc1ccc(Cl)c(Cl)c1)N1CCCCC1)N1CCCCC1)NCc1ccc(Cl)c(Cl)c1	8.42%	9.68%	8.06%
COc1ccccc1CCCN1C(=O)C(c2ccccc2)(c2ccccc2)N=C1N	4.43%	0.97%	1.36%
CC(C)=CC1C(C(=O)n2c(=N)[nH]c3ccccc32)C1(C)C (stereo unspecified)	9.13%	7.8%	5.36%
